Screens (PubChem BioAssay)
DRD3 agonist: D3 dopamine receptor (human) agonism; P35462; D3R DiscoveRx beta-arrestin cells, luminescence, 90 min; max activation, %; 410,000 tested, 0.58% active; AID 652048; in the data active = max activation above about 30%; note: 0% is about no effect
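Agonist-mode cell screen: cells plated at 1500/well and incubated overnight at 37 °C, then exposed to library compounds for 90 min at 37 °C. Detection reagent was added for 30–60 min at room temperature, and luminescence was read.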
DT40 TDP1 CPT: growth inhibition of DT40 Tdp1-/-;hTDP1 cells with camptothecin (screen for TDP1 inhibitors). chicken DT40 Tdp1-/-;hTDP1 cells + 20 nM CPT, ATP luminescence, 48 h. Potency, µM (titrated, usually from 46.2 µM), for inactives: top-dose activity change, negative = growth inhibition, usual class: inhibitors. 420,000 tested, 12% active; note: potency is the fitted concentration of half-maximal effect; % is set by controls: 0 for no effect and ±100 for the full control effect; nearly all actives have a fitted effect of over 55% in size
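Chicken DT40 Tdp1-/- cells stably complemented with human TDP1 were seeded at 400 cells/well in medium containing 20 nM camptothecin, exposed to pin-transferred compounds, and grown at 37 °C for at least 48 hr. Viability was read as ATP luminescence.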
DRD3 antagonist: blocks the human D3 dopamine receptor; P35462; D3R cells, DiscoveRx beta-arrestin luminescence, antagonist mode; active compounds read low; max response, negative = inhibition, %; 360,000 tested, 2.5% active; AID 652054; in the data active = max response below about -50%; inconclusive = no clear call, values can overlap the other calls; note: % is set by controls: 0 for no effect and ±100 for the full control effect
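Cells expressing the human receptor were seeded at 1500 cells/well, incubated overnight at 37 degrees C in 5% CO2, then exposed to library compounds with dopamine controls for 90 minutes at 37 degrees C before luminescent detection.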
ClpP mod: qHTS Assay for Activators of ClpP; purified B. subtilis ClpP, FRET peptide cleavage, 20 min; Potency, µM (top dose mostly 57.5 µM), for inactives: top-dose activity change, negative = active; 340,000 tested, 1.9% active; AID 651965, 2013; active = well fitted falling curve with a large enough effect; inconclusive = small, poorly fitted or top-dose-only effect; inactive = no such curve, though single readings can be large or run the other way; note: potency is the fitted concentration of half-maximal effect; the source files actives as falling curves though it sought activators and does not explain the sign; nearly all actives have a fitted effect of over 65% in size
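Purified B. subtilis ClpP, 10 microg/mL final in Tris/HCl pH8 with KCl, BSA, glycerol and Tween-20, cleaved an Abz/nitrotyrosine-quenched decapeptide. Fluorescence (ex 320, em 430) was read at 0 and 20 min at room temperature. Delta was normalized to 5.8 microM ADEP and DMSO/no-enzyme controls.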
DT40 TDP1 no CPT: qHTS for Inhibitors of human tyrosyl-DNA phosphodiesterase 1 (TDP1): qHTS in cells in absence of CPT; DT40 Tdp1-/- hTDP1 cells, no CPT, ATP luminescence, 48 h; Potency, µM (doses to about 46.2 µM), without a hit: at the highest dose activity change, negative = growth inhibition, most hits filed as inhibitors; 420,000 tested, 15% active; note: potency is the fitted concentration of half-maximal effect; % is set by controls: 0 for no effect and ±100 for the full control effect; nearly all actives have a fitted effect of over 55% in size
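A cellular qHTS used chicken DT40 cells lacking endogenous Tdp1 but carrying stably transfected human TDP1. Compounds were applied without camptothecin, and cell growth kinetics were judged by ATP-dependent luminescence after ≥48 hr.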
IL1B secr inh: blocks inflammasome-driven IL-1 beta release | THP-1 LPS/ATP IL-1B secretion, AlphaLISA, 16 h; active compounds read low | activity change, % at 57.5 µM | 360,000 tested, 4.7% active; in the data active = activity change below about -50%; inconclusive = mostly about -30% to -49%; note: % is set by controls: 0 for no effect and ±100 for the full control effect
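THP-1 cells pretreated 1 hr with compounds (up to 57.5 uM final), then stimulated with LPS (250 ng/mL final) plus ATP (1.25 mM final); secreted IL-1B measured by AlphaLISA after 16 hr, decreased signal indicating inhibition.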
* = called active by the depositor; ? = inconclusive; / = no result given; [ ] = dose if it differs, or a comment. Hits are enriched below; roughly 21% of the tested compounds scored in any of these assays. Unless noted, calls come from the whole dose curve; as a rule, active = well fitted inhibition curve with a large enough effect; inconclusive = small, poorly fitted or top-dose-only effect; inactive = flat fitted curve, though single readings scatter.

SMILES	DRD3 agonist	DT40 TDP1 CPT	DRD3 antagonist	ClpP mod	DT40 TDP1 no CPT	IL1B secr inh
CCc1cnc2c(c1SC(C(C)=O)C(=O)N(C)C)c(=O)n(C)c(=O)n2C (centres undefined)	6	23µM*	/	1%	?	/
CCNC(=O)C1(C)CCCN1Cc1cccc(C(F)(F)F)c1 (centres undefined)	7	18µM*	5	-1%	18µM*	31
O=C(CC1(O)C(=O)Nc2ccccc21)c1ccc2c(c1)OCO2 (centres undefined)	0	-12%	-4	-12%	-16%	0
O=c1cc(-c2ccccc2)[nH]c2cc(Cl)ccc12	-11	0.46µM*	0	-6%	0.73µM*	43
CCC(=O)Nc1cccc(C(=O)/C=C/c2ccc(F)cc2)c1	-14	4.6µM*	?	-4%	2.6µM*	-80*
Fc1ccc(N2CCN(Cc3nnc(-c4ccccc4Cl)o3)CC2)cc1	2	0%	/	-3%	-20%	/
O=C(NC1CC2CCC(C1)N2Cc1ccco1)c1ccccc1 (centres undefined)	-3	-12%	-69*	2%	1%	-5
CC(=O)c1ccc(F)c(-c2cc(C)cc3c2OC(CNC(=O)c2ccnn2C)C3)c1 (centres undefined)	/	23%[9.04 µM]	/	/	-25%	/
COc1ccc(C(=O)NCC(=O)OCC(=O)N2CC(C)OC(C)C2)cc1OC (centres undefined)	2	-7%	8	3%	-13%	12
C=C(C(=O)c1ccccc1)C(C)CC(=O)c1ccccc1 (centres undefined)	-26	23µM*	?	-9%	15µM*	-106*
COc1cccc(CNC(=O)COC(=O)c2ccc(-c3ccc(O)cc3)cc2)c1	-5	?	-9	4%	3.3µM*	60
NC(=O)CSC1=N/C(=C\c2ccco2)C(=O)N1c1ccc(OC(F)F)cc1	6	?	3	-3%	13µM*	-9
COc1cccc(C2NC(=O)c3n[nH]c(-c4cccs4)c32)c1 (centres undefined)	5	?	/	-3%	?	/
CCOC(=O)c1nc(Nc2cccc(C)c2)c2ccccc2n1	-2	23µM*	-9	0%	12µM*	-15
CCN(CC)CCn1c2c(c(SCC(=O)Nc3cccc(C(C)=O)c3)nc1=O)CCCC2	-22	?	-19	-3%	?	-3
COc1ccc(CCNC(=O)Cc2ccc([N+](=O)[O-])cc2)cc1OC	-8	5%	-17	2%	2%	19
COc1ccc(S(=O)(=O)NCC(c2ccco2)N2CCN(c3ccc(F)cc3)CC2)cc1C (centres undefined)	-13	16µM*	/	-5%	23µM*	/
O=C(C[C@@H]1C/C=C\CCC(=O)OC[C@@H]2CCCN2C1=O)N[C@@H](CO)Cc1ccccc1	-2	-10%	-29	0%	11%	6
O=C(O)c1ccc(S(=O)(=O)N2CCC3(CC2)CC(=O)c2ccccc2O3)cc1	3	2%	9	32µM*	0%	-1
O=C(NC(c1ccc(F)cc1)c1ccc2ccccc2n1)C1CCN(CCOc2ccc(F)cc2)CC1 (centres undefined)	-14	8.2µM*	?	-18%	8.2µM*	?
COc1cccc(-c2cc(C(=O)N3CCOCC3)no2)c1	-6	0%	11	/	-13%	-2
CC(=O)Nc1ccc(S(=O)(=O)NCCc2ccc3c(c2)OCCO3)cc1	0	-11%	9	1%	1%	17
Cc1cc(C)c2c(c1)c(C)cc1nnc(SCC(=O)c3ccccc3)n12	3	?	/	0%	?	/
CCCS(=O)(=O)c1c(S(=O)(=O)CCC)c2c(C)cccn2c1C(=O)OC	-3	13µM*	-15	-9%	13µM*	-5
CC(C)c1nnc(NC(=O)CCc2ccccc2)s1	7	3%	3	-1%	10%	-2
SMILES	DRD3 agonist	DT40 TDP1 CPT	DRD3 antagonist	ClpP mod	DT40 TDP1 no CPT	IL1B secr inh
COc1cccc(CNc2nc3cc(-c4cnn(Cc5ccccc5)c4)sc3c(=O)n2C)c1	4	?	20	?	?	0
Cc1csc(NC(=O)CSc2ccc(-c3ccccn3)nn2)n1	5	?	-23	-3%	26µM*	192
COc1ccc(NC(=O)CN(c2ccccc2)S(=O)(=O)c2ccccc2)c(OC)c1	3	?	14	-1%	?	10
COc1ccc(CCNC(=S)NCc2ccc(Cl)c(Cl)c2)cc1OC	-1	-3%	4	/	?	-85*
COc1cc2ccccc2cc1C(=O)Nc1ccc2oc(-c3ccccc3)nc2c1	11	16µM*	/	4%	16µM*	/
Cc1nnc(SCC(=O)c2c[nH]c3ccccc23)n1C1CC1	0	-9%	2	2%	3%	18
COc1ccccc1CNc1ccnc(-c2ccoc2)n1	/	-6%	/	/	?	/
COc1ccc(NC(=O)CSc2nc3ccccc3n2CC(=O)N(C)c2ccc(F)cc2)cc1	7	?	/	-6%	15µM*	/
COc1ccc(C(=O)Nc2ccccc2-c2nc(-c3ccc(OC)cc3)no2)cc1	-8	-8%	/	-10%	-9%	/
CCC(CO)Nc1ccc(-c2n[nH]c(=O)c3ccccc23)cc1[N+](=O)[O-] (centres undefined)	-21	?	?	1%	-22%	-17
Cc1ccc(/C=N/NC(=O)CSc2nnc(-c3ccc(Cl)cc3)n2-c2ccccc2)o1	13	?	46	?	?	1
CCc1ccc(C(=O)COC(=O)C(Cc2c[nH]c3ccccc23)NC(=O)c2ccc(Br)cc2)cc1 (centres undefined)	-12	-22%	/	-3%	-28%	/
COC(=O)c1ccc(C(=O)OC)c(NC(=O)C2CCCO2)c1 (centres undefined)	-1	-11%	2	/	-10%	15
O=C(Nc1ccc(S(=O)(=O)N2CCCC2)cc1)Nc1ccc(F)cc1F	-2	?	-4	-2%	29µM*	-13
CN(C(=O)c1ccc2c(Cl)c3c(nc2c1)CCC3)c1ccccc1F	-15	-17%	/	-1%	29µM*	/
COc1cccc2c1C(=O)c1c(O)c3c(c(O)c1C2=O)C[C@](O)(C(C)=O)C[C@H]3O[C@@H]1C[C@@H](N)[C@@H](O)[C@@H](C)O1	-38	0.1µM*	0	0%	0.092µM*	?
